# Results published in PMC7862700, “An all-to-all approach to the identification of sequence-specific readers for epigenetic DNA modifications on cytosine”.
# What was measured:
# Test in all cases: DAPPL (digital affinity profiling via proximity ligation, sequencing); 10 mM Tris-HCl pH 7.5, 50 mM NaCl, 1 mM DTT, 4% glycerol, room temperature, 30 min; GST-TFs on glutathione beads, 16-mer random dsDNA library, 0.1% formaldehyde crosslink after washing; high values mean tight binding
# Details in all cases: protein: recombinant; tags: N-terminal GST; dsDNA, one strand shown
# ELK1 = target: T1, ELK1 (Homo sapiens, UniProt P19419 1-428)
# T1 sequence: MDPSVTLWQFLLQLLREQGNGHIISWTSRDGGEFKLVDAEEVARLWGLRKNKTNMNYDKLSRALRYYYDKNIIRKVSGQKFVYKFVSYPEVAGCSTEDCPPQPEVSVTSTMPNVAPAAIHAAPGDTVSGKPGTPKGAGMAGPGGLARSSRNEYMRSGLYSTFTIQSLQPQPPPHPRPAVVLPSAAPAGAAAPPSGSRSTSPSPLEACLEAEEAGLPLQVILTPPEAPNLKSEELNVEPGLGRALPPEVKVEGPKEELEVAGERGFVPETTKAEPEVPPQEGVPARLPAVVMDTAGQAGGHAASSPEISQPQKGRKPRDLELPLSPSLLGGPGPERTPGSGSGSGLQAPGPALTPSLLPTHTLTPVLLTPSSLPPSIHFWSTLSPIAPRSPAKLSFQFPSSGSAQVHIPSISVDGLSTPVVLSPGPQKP
# Summary of the method: (§1)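 Sequencing on an Illumina NextSeq500 followed washing, crosslinking with 0.1% formaldehyde, proximity ligation (BsaI/T4 ligase, 1 h, 37 °C) and PCR amplification of pools that had been incubated for 30 min at room temperature with 200 nmole of a random double-stranded 16-mer DNA library in Tris/NaCl/DTT/glycerol buffer. Each pool held DNA-barcoded human transcription factors, expressed in yeast as GST fusions and captured on glutathione beads, plus a tag-only sample. Binding signal is a hexamer's read frequency for a factor divided by its frequency in the tag-only sample.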
# GABPA = target: T2, GABPA (Homo sapiens, UniProt Q06546 1-454)
# T2 sequence: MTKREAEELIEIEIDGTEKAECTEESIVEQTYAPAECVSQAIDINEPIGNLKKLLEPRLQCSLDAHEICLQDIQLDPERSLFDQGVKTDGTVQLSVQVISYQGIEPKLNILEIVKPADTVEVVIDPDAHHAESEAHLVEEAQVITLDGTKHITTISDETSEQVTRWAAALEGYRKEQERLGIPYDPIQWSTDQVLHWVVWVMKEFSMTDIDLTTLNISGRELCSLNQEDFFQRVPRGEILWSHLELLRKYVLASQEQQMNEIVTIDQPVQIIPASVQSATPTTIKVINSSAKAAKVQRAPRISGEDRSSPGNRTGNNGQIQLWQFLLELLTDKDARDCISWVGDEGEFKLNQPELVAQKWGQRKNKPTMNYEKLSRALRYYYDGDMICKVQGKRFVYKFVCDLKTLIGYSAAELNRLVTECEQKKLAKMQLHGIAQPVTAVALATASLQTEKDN
# Summary of the method: as §1
# ERG = target: T3, ERG (Homo sapiens, UniProt P11308 1-479)
# T3 sequence: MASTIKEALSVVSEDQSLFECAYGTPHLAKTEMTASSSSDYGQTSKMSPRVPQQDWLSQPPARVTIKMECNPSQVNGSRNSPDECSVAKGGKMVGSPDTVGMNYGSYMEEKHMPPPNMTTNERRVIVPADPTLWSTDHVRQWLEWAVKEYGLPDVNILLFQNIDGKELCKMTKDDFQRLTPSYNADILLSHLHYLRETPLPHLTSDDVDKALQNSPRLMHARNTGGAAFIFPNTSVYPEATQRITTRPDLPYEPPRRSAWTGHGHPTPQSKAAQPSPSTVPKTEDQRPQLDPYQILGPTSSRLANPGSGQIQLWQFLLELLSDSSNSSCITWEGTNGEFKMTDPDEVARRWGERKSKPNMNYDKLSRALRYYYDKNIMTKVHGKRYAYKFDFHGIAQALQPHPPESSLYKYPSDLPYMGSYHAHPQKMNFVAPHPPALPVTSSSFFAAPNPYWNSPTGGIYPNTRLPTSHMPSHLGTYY
# Summary of the method: as §1
# ELF1 = ELF1 (Homo sapiens, UniProt P32519 1-619)
# Chain of ELF1 (P32519 whole entry): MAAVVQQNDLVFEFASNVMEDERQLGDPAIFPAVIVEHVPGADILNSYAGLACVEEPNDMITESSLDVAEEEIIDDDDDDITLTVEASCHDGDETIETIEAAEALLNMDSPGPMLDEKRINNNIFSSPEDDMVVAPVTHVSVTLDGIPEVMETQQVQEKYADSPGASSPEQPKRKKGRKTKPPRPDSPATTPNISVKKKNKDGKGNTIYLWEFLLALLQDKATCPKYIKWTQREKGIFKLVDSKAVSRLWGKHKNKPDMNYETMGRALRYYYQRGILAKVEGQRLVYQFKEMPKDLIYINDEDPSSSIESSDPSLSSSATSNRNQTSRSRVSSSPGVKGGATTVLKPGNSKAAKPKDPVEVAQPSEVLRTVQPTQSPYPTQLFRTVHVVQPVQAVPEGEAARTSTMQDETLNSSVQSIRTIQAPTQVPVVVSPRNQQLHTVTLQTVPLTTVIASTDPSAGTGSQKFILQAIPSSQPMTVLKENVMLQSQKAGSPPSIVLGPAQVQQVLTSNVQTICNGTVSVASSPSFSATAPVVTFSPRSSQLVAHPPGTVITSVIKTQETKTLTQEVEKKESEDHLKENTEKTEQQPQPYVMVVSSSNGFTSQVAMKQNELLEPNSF
# Summary of the method: as §1
# EHF = target: T4, EHF (Homo sapiens, UniProt Q9NZC4 1-300)
# T4 sequence: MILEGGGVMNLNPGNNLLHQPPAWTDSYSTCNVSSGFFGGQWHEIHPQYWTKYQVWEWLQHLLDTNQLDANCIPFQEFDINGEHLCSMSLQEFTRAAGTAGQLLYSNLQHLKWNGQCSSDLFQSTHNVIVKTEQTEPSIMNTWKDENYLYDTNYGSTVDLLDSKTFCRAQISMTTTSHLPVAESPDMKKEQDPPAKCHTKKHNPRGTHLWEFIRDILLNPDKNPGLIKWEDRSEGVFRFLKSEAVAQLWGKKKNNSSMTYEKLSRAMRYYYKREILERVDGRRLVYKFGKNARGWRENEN
# Summary of the method: as §1
# SPIB = SPIB (Homo sapiens, UniProt Q01892 1-262)
# Chain of SPIB (Q01892 whole entry): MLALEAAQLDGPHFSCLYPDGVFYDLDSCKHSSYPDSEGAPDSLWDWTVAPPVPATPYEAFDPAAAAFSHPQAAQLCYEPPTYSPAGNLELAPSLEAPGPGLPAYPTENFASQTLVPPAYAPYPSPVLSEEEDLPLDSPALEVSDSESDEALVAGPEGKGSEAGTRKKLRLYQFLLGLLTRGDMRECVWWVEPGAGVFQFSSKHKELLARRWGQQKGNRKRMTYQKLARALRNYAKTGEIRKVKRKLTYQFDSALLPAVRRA
# Summary of the method: as §1
# FEV = target: T5, FEV (Homo sapiens, UniProt Q99581 1-238)
# T5 sequence: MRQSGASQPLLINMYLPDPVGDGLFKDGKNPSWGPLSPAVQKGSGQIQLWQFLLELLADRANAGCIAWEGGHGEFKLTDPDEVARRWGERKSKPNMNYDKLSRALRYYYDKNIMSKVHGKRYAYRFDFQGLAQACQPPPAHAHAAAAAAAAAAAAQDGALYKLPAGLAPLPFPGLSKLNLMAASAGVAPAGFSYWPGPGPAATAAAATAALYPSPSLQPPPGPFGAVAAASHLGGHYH
# Summary of the method: as §1
# ETV5 = ETV5 (Homo sapiens, UniProt P41161 1-510)
# Chain of ETV5 (P41161 whole entry): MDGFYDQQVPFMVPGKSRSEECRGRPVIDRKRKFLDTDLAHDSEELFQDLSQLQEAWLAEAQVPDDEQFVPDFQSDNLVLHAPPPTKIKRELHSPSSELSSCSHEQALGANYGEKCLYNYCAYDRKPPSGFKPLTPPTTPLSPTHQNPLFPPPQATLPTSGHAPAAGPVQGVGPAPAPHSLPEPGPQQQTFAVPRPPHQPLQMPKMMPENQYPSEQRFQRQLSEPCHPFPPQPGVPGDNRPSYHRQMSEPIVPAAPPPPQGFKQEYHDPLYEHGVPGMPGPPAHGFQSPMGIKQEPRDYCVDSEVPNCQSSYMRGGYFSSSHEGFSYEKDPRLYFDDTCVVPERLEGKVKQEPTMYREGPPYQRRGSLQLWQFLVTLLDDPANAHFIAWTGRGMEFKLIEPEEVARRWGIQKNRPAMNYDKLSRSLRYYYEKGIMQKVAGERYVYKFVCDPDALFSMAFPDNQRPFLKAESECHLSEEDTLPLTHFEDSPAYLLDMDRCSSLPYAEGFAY
# Summary of the method: as §1
# ELF4 = ELF4 (Homo sapiens, UniProt Q99607 1-663)
# Chain of ELF4 (Q99607 whole entry): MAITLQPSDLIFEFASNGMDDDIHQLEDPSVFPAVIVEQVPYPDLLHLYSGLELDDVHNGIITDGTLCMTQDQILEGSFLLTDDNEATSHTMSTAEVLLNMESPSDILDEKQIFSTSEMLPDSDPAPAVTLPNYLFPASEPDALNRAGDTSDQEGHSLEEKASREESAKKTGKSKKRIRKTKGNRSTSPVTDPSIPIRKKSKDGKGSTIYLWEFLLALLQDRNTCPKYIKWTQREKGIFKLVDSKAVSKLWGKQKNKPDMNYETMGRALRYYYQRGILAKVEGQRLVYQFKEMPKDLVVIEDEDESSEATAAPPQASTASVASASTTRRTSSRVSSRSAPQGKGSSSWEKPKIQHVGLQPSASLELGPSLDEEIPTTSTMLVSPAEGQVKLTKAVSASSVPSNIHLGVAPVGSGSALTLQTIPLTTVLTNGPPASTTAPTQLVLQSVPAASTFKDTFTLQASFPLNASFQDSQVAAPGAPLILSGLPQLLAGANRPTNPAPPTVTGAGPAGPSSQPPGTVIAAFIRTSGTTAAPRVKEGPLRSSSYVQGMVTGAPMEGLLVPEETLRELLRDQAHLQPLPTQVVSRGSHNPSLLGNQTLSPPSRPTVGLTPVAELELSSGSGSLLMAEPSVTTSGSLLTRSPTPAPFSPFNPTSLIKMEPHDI
# Summary of the method: as §1
# ELK4 = target: T6, ELK4 (Homo sapiens, UniProt P28324-2 1-405)
# T6 sequence: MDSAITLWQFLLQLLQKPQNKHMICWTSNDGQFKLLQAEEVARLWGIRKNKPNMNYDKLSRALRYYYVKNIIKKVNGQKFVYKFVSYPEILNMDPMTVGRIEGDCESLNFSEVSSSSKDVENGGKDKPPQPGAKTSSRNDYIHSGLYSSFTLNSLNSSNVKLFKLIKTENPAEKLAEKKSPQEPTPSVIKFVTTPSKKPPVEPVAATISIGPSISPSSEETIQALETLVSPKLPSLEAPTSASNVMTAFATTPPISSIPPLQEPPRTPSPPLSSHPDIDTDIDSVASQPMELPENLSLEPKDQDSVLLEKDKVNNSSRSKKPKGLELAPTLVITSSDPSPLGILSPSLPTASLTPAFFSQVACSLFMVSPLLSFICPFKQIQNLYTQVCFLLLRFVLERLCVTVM
# Summary of the method: as §1
# ETV2 = target: T7, ETV2 (Homo sapiens, UniProt O00321 1-342)
# T7 sequence: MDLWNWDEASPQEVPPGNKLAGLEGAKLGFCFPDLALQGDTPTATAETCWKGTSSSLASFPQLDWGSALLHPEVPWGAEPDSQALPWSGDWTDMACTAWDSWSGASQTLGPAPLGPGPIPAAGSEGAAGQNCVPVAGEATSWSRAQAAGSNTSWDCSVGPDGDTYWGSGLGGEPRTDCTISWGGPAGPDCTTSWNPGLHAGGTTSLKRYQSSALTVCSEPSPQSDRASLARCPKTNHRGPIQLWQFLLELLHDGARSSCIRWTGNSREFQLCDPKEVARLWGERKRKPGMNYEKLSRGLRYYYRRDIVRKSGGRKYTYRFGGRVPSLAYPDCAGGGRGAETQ
# Summary of the method: as §1
# ELF3 = target: T8, ELF3 (Homo sapiens, UniProt P78545 1-371)
# T8 sequence: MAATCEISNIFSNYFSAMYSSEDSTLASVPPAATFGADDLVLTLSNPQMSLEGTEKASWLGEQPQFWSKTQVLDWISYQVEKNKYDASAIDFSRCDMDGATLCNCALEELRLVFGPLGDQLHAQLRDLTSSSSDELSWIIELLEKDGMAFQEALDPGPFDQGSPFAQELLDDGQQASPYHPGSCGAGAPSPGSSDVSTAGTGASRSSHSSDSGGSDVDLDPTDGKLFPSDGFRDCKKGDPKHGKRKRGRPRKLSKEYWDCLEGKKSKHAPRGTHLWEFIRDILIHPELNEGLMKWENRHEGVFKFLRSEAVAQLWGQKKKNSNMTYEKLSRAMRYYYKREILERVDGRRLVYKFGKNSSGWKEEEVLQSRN
# Summary of the method: as §1
# ETV1 = ETV1 (Homo sapiens, UniProt P50549 1-477)
# Chain of ETV1 (P50549 whole entry): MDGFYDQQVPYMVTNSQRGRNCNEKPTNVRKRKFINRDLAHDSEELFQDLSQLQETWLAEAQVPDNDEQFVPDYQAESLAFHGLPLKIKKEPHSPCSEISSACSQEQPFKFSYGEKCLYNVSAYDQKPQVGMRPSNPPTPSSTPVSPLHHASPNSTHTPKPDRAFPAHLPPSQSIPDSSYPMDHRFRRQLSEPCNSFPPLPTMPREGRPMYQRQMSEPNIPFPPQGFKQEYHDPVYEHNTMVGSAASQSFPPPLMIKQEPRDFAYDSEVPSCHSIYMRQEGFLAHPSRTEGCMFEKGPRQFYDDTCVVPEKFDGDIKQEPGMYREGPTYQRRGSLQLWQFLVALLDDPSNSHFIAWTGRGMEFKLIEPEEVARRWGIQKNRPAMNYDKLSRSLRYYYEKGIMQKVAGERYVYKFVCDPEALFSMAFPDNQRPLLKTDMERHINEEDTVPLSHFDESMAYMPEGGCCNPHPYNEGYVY
# Summary of the method: as §1
# ETV3L = target: T9, ETV3L (Homo sapiens, UniProt Q6ZN32 1-361)
# T9 sequence: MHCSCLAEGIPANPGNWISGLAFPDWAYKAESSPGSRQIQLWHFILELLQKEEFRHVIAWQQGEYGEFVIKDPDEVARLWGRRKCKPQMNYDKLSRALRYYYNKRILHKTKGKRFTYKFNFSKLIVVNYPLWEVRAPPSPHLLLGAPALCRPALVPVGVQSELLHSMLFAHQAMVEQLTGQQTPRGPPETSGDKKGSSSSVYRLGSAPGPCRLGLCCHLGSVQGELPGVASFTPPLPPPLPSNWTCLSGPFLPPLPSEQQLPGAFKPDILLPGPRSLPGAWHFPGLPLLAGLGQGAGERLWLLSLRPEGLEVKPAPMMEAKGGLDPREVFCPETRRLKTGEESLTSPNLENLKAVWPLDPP
# Summary of the method: as §1
# ETS2 = target: T10, ETS2 (Homo sapiens, UniProt P15036 1-469)
# T10 sequence: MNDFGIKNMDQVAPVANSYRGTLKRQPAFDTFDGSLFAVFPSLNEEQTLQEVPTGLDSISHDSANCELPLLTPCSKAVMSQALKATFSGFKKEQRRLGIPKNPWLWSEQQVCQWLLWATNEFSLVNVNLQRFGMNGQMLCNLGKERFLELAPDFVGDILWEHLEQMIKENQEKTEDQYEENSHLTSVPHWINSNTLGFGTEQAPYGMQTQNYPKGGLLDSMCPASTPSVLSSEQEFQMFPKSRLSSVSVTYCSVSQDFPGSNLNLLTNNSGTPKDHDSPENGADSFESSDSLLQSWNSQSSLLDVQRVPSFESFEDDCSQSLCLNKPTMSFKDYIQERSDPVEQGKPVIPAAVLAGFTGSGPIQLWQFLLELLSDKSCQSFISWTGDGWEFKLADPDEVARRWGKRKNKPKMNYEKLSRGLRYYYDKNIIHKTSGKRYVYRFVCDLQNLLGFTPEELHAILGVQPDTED
# Summary of the method: as §1
# SPDEF = target: T11, SPDEF (Homo sapiens, UniProt O95238 1-335)
# T11 sequence: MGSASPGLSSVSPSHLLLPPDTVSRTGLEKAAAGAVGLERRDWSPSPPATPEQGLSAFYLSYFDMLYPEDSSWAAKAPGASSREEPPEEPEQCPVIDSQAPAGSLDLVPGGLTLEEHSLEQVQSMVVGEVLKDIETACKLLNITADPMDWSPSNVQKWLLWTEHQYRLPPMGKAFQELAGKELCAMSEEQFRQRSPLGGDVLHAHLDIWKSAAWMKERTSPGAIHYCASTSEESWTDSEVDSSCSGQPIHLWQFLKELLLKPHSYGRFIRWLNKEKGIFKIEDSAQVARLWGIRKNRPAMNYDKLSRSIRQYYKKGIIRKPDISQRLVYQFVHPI
# Summary of the method: as §1
# ETV7 = target: T12, ETV7 (Homo sapiens, UniProt Q9Y603 1-341)
# T12 sequence: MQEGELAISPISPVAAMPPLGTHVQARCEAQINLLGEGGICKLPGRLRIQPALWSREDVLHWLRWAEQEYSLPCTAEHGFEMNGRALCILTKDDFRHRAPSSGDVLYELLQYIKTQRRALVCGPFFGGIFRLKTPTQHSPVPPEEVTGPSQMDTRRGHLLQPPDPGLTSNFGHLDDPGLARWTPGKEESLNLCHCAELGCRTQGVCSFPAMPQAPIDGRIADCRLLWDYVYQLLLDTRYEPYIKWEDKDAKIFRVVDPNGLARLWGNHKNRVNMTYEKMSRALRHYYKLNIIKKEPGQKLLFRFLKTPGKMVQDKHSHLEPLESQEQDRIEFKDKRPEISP
# Summary of the method: as §1
# ETV3 = target: T13, ETV3 (Homo sapiens, UniProt P41162-2 1-143)
# T13 sequence: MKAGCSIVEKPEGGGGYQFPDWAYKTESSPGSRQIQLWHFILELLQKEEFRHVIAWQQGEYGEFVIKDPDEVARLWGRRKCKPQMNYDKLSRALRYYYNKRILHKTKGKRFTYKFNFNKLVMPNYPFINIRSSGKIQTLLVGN
# Summary of the method: as §1
# ETV6 = ETV6 (Homo sapiens, UniProt P41212 1-452)
# Chain of ETV6 (P41212 whole entry): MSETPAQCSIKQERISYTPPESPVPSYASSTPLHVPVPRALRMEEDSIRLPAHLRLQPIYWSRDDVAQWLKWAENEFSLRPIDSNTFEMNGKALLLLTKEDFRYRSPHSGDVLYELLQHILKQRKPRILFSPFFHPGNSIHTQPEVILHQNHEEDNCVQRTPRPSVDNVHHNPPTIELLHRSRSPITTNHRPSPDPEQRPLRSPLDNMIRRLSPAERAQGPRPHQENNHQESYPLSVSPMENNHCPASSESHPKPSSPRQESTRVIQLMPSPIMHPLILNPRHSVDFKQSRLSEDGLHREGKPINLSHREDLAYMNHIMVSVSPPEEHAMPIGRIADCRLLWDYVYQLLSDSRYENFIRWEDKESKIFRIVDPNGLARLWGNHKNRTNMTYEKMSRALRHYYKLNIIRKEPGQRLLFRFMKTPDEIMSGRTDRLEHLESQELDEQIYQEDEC
# Summary of the method: as §1
sequence,measurement,setting,value
CGCCTG,binding signal,ELK1,"1.17 fold enrichment (6-mer frequency, TF over GST control)"
same,binding signal,GABPA,"1.08 fold enrichment (6-mer frequency, TF over GST control)"
same,binding signal,ERG,"1.15 fold enrichment (6-mer frequency, TF over GST control)"
same,binding signal,ELF1,"1.12 fold enrichment (6-mer frequency, TF over GST control)"
same,binding signal,EHF,"1.11 fold enrichment (6-mer frequency, TF over GST control)"
same,binding signal,SPIB,"1.07 fold enrichment (6-mer frequency, TF over GST control)"
same,binding signal,FEV,"1.08 fold enrichment (6-mer frequency, TF over GST control)"
same,binding signal,ETV5,"1.18 fold enrichment (6-mer frequency, TF over GST control)"
same,binding signal,ELF4,"1.05 fold enrichment (6-mer frequency, TF over GST control)"
same,binding signal,ELK4,"1.17 fold enrichment (6-mer frequency, TF over GST control)"
same,binding signal,ETV2,"1.01 fold enrichment (6-mer frequency, TF over GST control)"
same,binding signal,ELF3,"1.19 fold enrichment (6-mer frequency, TF over GST control)"
same,binding signal,ETV1,"1.09 fold enrichment (6-mer frequency, TF over GST control)"
same,binding signal,ETV3L,"1.1 fold enrichment (6-mer frequency, TF over GST control)"
same,binding signal,ETS2,"1.12 fold enrichment (6-mer frequency, TF over GST control)"
same,binding signal,SPDEF,"1.03 fold enrichment (6-mer frequency, TF over GST control)"
same,binding signal,ETV7,"1.01 fold enrichment (6-mer frequency, TF over GST control)"
same,binding signal,ETV3,"1.06 fold enrichment (6-mer frequency, TF over GST control)"
same,binding signal,ETV6,"1.14 fold enrichment (6-mer frequency, TF over GST control)"
